Data on one compound can be found in PubChem BioAssay AID651925 (Vanderbilt Specialized Chemistry Center, 2012).

Calls of active or inactive are those of the source. The rule behind the calls is not given here.

In the assay the target is Muscarinic acetylcholine receptor M4 (Homo sapiens) (UniProt P08173). The assay can be described thus: ACh response enhancement at M4 – CHO cells, human M4, selectivity assay for M5 PAM project (AID 651925).
Sequence of Muscarinic acetylcholine receptor M4 (Homo sapiens) (P08173 whole entry, looked up): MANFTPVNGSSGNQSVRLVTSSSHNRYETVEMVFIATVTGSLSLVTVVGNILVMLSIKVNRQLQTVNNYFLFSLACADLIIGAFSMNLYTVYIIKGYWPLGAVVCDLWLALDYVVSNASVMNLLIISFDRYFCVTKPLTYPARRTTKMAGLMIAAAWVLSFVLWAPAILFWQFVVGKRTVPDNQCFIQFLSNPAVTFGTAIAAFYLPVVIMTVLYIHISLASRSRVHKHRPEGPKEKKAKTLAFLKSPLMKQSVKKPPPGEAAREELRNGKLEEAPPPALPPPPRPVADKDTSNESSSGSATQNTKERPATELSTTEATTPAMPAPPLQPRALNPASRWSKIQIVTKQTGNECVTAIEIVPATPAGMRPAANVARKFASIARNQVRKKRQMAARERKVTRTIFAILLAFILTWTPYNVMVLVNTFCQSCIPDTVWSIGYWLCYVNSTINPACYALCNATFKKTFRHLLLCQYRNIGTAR

For the compound `O=C1C(=O)N(CCOc2ccccc2)c2ccc(OC(F)(F)F)cc21`, the result was inactive.
